# According to paper PMC4336329 (PLoS ONE, 2015):
# Hit rate of the full screen: of about 310,000 compounds, about 14,000 (4.5%) showed an effect of 50% or more. Effects have a minus sign here. Only a selection was taken, and strong results are over-represented in it overall.
# Target: human ether-à-go-go-related gene (hERG) potassium channel (human, UniProt Q12809)
# Assay: primary screen, population patch clamp on CHO cells stably expressing hERG; higher = less effect of the substance
# 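Note: peak tail current of the secondary pulse compared with the same well before compound.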
# Sequence of human ether-à-go-go-related gene (hERG) potassium channel (Q12809 whole entry, looked up): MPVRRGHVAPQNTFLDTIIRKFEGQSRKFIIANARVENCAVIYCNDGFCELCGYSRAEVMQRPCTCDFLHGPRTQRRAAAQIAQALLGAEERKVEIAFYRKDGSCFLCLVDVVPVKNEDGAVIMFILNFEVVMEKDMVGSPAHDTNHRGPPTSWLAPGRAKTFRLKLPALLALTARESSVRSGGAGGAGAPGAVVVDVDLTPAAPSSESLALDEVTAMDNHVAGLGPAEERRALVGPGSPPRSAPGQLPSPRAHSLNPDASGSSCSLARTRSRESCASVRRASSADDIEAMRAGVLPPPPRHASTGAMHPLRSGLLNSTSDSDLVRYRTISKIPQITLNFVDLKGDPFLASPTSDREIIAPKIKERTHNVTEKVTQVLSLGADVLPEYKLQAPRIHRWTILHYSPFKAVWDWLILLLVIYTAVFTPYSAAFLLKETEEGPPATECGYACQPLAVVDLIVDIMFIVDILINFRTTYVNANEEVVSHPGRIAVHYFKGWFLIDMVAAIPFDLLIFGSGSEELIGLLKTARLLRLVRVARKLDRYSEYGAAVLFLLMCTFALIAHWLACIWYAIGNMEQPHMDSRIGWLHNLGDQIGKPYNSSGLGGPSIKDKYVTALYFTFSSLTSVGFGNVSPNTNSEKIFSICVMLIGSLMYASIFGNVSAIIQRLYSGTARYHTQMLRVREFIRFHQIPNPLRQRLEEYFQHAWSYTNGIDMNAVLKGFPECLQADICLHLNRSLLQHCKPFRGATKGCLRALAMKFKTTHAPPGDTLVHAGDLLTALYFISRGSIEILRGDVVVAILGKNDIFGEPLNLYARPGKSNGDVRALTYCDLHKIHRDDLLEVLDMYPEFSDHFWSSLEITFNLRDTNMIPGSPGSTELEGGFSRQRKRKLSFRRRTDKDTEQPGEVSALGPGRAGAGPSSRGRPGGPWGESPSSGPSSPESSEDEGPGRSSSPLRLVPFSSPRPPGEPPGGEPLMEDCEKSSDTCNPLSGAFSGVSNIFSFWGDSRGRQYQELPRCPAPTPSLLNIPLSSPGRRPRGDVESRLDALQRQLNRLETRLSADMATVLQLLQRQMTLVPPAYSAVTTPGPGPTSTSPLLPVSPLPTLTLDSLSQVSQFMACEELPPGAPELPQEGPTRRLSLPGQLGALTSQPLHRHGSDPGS
row,SMILES,"hERG current change (%, negative = inhibition) at 10uM"
1,C[C@H](NC(=O)c1ccccc1Cl)C(=O)OCC(=O)N1CCN(c2ccccc2)CC1,-9.59%
2,O=C(c1ccc(F)cc1Cl)N1CCN(CCc2ccccc2)CC1,-44%
3,Cl.O=C(Nc1ccccc1)OCC(CN1CCCCC1)OC(=O)Nc1ccccc1 (centres unmarked),-60.1%
4,COc1ccc(CNC(=O)c2cc3c(=O)n4ccccc4nc3n(CC3CCCO3)c2=N)cc1 (centres unmarked),-72.5%
5,O=C(N/C(=C/c1cccnc1)C(=O)N1CCOCC1)c1ccco1,6.59%
6,O=C(Cn1[nH]c(=O)c2ccccc2c1=O)OCC(=O)N(Cc1ccccc1)Cc1ccccc1,4.4%
7,Cc1ccc(OCC(=O)Nc2ccc(S(=O)(=O)N3CCCC3)cc2)cc1,15.5%
8,O=C(CS(=O)c1cccc(C(F)(F)F)c1)Nc1ccc(Cl)cc1Cl (centres unmarked),8.83%
9,O=C(OCC(=O)N1CCOCC1)c1cccc(S(=O)(=O)N2CCCc3ccccc32)c1,-24.9%
10,Cn1c(SCC(=O)O)nnc1-c1cccc(NC(=O)c2cccc3ccccc23)c1,7.15%
11,O=C(NCCN1C(=O)S/C(=C\c2cccnc2)C1=O)c1cccc(OC(F)F)c1,-48.7%
12,CN(c1ccc(F)cc1)S(=O)(=O)c1ccc2[nH]cc(C(=O)O)c(=O)c2c1,13.8%
13,NC(=O)c1ccsc1NC(=O)CCS(=O)(=O)c1ccccc1,1.27%
14,CC(=O)Nc1ccc(S(=O)(=O)NC(C)c2ccccc2)cc1 (centres unmarked),13.2%
15,CCC12CN3CCN(CC(C3)/C1=N/NC(=O)c1ccncc1)C2,21.2%
16,O=C(Nc1ccc(Cl)cn1)C1CCN(c2ncnc3c2nc2n3CCCCC2)CC1,-38.8%
17,O=C(NC1CCCCC1)c1cc(C2CC2)nn1-c1ccccc1,-51.2%
18,CC(=NCCCn1ccnc1)c1c(O)n(-c2ccccc2)c(=O)[nH]c1=O,5.91%
19,N/C(Cc1ccc([N+](=O)[O-])cc1)=N\OC(=O)C1CCCCC1,-3.44%
20,O=C(CSc1ccc(Cl)cc1Cl)N1CCC(c2nc3ccccc3s2)CC1,-14.5%
21,CC(C)c1ccc(OCCCN2CCCC2)cc1,-67.1%
22,CCO.Cn1c2c(c(=O)n(C)c1=O)C1(C(=O)Nc3ccccc31)C(C#N)=C(N)O2 (centres unmarked),8.3%
23,CC1Cc2cc(/C(O)=C3/C(=O)C(=O)N(CCCn4ccnc4)C3c3ccc(Br)cc3)ccc2O1 (centres unmarked),6.07%

row,SMILES,"hERG current change (%, negative = inhibition) at 10uM"
1,COc1ccccc1-c1cc(C(=O)NC2CCN(C)CC2)c2ccc(Cl)c(C)c2n1,-42%
2,Cc1ccc(C)c(Nc2ccc(C(=O)NCCc3ccccc3)cn2)c1,-20.9%
3,Cc1ccc(C)c(CN2CCC(CNC(=O)Nc3ccc(C)c(F)c3)CC2)c1,-27.5%
4,CCC1(CC)NC(=O)N(CC(=O)OC(C)C(=O)Nc2ccccc2OC)C1=O (centres unmarked),32.3%
5,O=C(NCCO)c1ccc(-c2nnc(Nc3ccc(O)cc3)c3ccccc23)cc1,16.8%
6,CCOC(=O)c1cc(-c2cc(OC)c(OC)c(OC)c2)nc2c1c(=O)[nH]c(=O)n2Cc1ccccc1,1.34%
7,C=CCc1cccc(CNc2cnc3ccccc3c2)c1O,-4.21%
8,CS(=O)(=O)N1CCN(C(=O)Cc2ccc([N+](=O)[O-])cc2)CC1,0.692%
9,O=[N+]([O-])c1ccc(Sc2ncc3ccccn23)nc1,-51.6%
10,Cc1cc(C)c2nc(N3CCC(C(=O)N4CCN(c5ncccn5)CC4)CC3)sc2c1,-0.141%
11,CC1Nc2ncnc(N3CCN(c4ccccn4)CC3)c2N(Cc2ccccc2)C1=O.O=C(O)C(F)(F)F (centres unmarked),-19.8%
12,O=C(OCc1ccc([N+](=O)[O-])cc1)C1CCN(S(=O)(=O)c2ccccc2)CC1,-37.3%
13,OCC1(CCOc2ccccc2)CCN(Cc2cccn2-c2ncccn2)CC1,-82.2%
14,COc1cc(C(=O)OCC(=O)N2CCOCC2)c([N+](=O)[O-])cc1OC,14.5%
15,CCC(C(=O)NCc1ccc(C)cc1)c1ccccc1 (centres unmarked),-1.35%
16,CCN(CC)CCNC(=O)c1cc(Sc2nnc(C)s2)nc2ccccc12,-45.3%
17,COc1ccc(C2C3=C(CC(C)(C)CC3=O)Oc3ncn(Cc4ccccc4)c(=N)c32)cc1 (centres unmarked),-55.5%
18,COc1ccc(-c2[nH]ncc2CNC(C)Cc2ccsc2)c(F)c1 (centres unmarked),-36.1%
19,Cc1ccnc2nc(C(=O)OCC(=O)Nc3ccc4c(c3)OC(F)(F)O4)nn12,-49.1%
20,O=C(Nc1cccc(Br)c1)c1cc(=O)c2ccccc2o1,19.4%
21,OCCCNc1ncnc2sc3c(c12)CCN(Cc1ccccc1)C3,-37.9%
22,O=C1CC(c2ccccc2)SC(N(c2ccccc2)c2ccccc2)=N1 (centres unmarked),-0.167%
23,Cc1nnc(NC(=O)c2ccc(S(=O)(=O)N3CCc4ccccc4C3)cc2)o1,8.81%

row,SMILES,"hERG current change (%, negative = inhibition) at 10uM"
1,CCN(CC)S(=O)(=O)c1ccc(N2CCCCC2)c(NC(=O)c2ccncc2)c1,-29.5%
2,CN1CCN(c2ccc(NC(=O)CSc3ccccc3)cc2F)CC1,-68.4%
3,COc1cc(NS(=O)(=O)c2ccc(NC(=O)C34CC5CC(CC(C5)C3)C4)cc2)ncn1,-4.59%
4,COc1cc(COCC(O)CN2CCc3ccccc3C2)cc(OC)c1OC.Cl (centres unmarked),-21.7%
5,O=C1NC(=O)C(=Cc2ccc(N3CCN(C(=O)c4ccccc4)CC3)c([N+](=O)[O-])c2)C(=O)N1,-67.1%
6,Cn1c(Cc2cccs2)nnc1SC/C=C/c1ccccc1,-0.882%
7,CN1CCN(c2ccc(S(=O)(=O)N3CCCCC3)cc2NC(=O)COc2ccc([N+](=O)[O-])cc2)CC1,-34.3%
8,CCNC(=S)N(CCc1ccccc1C)Cc1cc2cc(OC)c(OC)cc2[nH]c1=O,-22.3%
9,CSc1ccc(NC(=O)NCCCN2CCN(c3ccccc3F)CC2)cc1,-55.1%
10,CCOc1ccc(S(=O)(=O)N2CCOCC2)cc1NS(=O)(=O)c1ccc(OC)c([N+](=O)[O-])c1,-41.7%
11,Cc1cccc(C(=O)OCC(=O)c2c(N)n(CC(C)C)c(=O)n(C)c2=O)c1[N+](=O)[O-],-29.1%
12,Nc1cc(=O)[nH]c(SCc2nnnn2-c2ccc(Cl)cc2)n1,4.04%
13,COc1cc(NC(=O)Cn2cnc(S(=O)(=O)N3CCC(C)CC3)c2)cc(OC)c1OC,20.6%
14,COc1ccc(-c2nnc(SCC(=O)NCc3cccs3)n2CC(C)C)cc1,-15.2%
15,O=C(CSc1nc(-c2ccc(F)cc2)cs1)N1CCc2ccccc21,-1.23%
16,O=C(CN1CCN(C(=O)c2ccccc2)CC1)Nc1ccc(Br)cn1,-74.4%
17,COc1ccc(C(=O)N(Cc2ccccc2)c2ccc(C)cc2)cc1S(=O)(=O)N1CCOCC1,-67.7%
18,CCOc1ccc(OCCSc2nc3ccccc3[nH]2)cc1,-0.985%
19,COc1cc(OC)c(NS(=O)(=O)c2cc(C(=O)OC(C)C(=O)NC3CC3)c(Cl)cc2Cl)cc1Cl (centres unmarked),-37%
20,CCC(C)NC(=O)CSC1=Nc2ccccc2C2=NC(CC(=O)NCc3ccccc3)C(=O)N12 (centres unmarked),-0.668%
21,CCOC(=O)c1c(O)c2ccccc2n(C)c1=O,27.7%
22,CCOc1ccc(C2=Nn3c(nnc3-c3ccccc3OC)SC2)cc1,-63.4%
23,CCCn1c(NCc2cccc(OC)c2O)nc2ccccc21,-18.1%

row,SMILES,"hERG current change (%, negative = inhibition) at 10uM"
1,CCC(C)Sc1nnc(NC(=O)C2CCN(C(=O)c3ccco3)CC2)s1 (centres unmarked),-57.2%
2,CCCCN(C)CCNC(=O)C1CCN(S(=O)(=O)c2cccc3nsnc23)CC1,-15.3%
3,Cc1cc(=O)[nH]c(SCC(=O)Nc2ccc(S(=O)(=O)N3CCOCC3)cc2)n1,-3.3%
4,COc1ccc(/C=C/C(=O)NCCCN2CCCC2)cc1,-44.5%
5,Cc1csc(NC(=O)CSc2nnc(-c3ccoc3C)n2C(C)c2ccccc2)n1 (centres unmarked),-74.1%
6,COCc1ccc(CN2CCC(C(=O)Nc3cccc(-c4cscn4)c3)CC2)o1,-18.9%
7,CC(NC(=O)CSc1nc(=O)cc(N)n1CCc1ccccc1)c1ccccc1 (centres unmarked),1.91%
8,CCOc1cccc(CN2CCCC(CCC(=O)NCc3ccccc3F)C2)c1O (centres unmarked),-65%
9,Cc1ccc(CN2CCN(Cc3ccccc3-c3ccco3)CC2CCO)o1 (centres unmarked),-22.3%
10,COc1ccc(-c2csc(N(CCCN(C)C)C(=O)c3ccccc3Cl)n2)cc1.Cl,-67.3%
11,CC(NC(=O)COc1ccccc1Cl)c1ccccc1 (centres unmarked),7.82%
12,Cc1ccc(C(=O)N2CCN(c3ncccn3)CC2)cc1,12.6%
13,CN(C)S(=O)(=O)c1ccc2c(c1)c(=O)c(C(=O)NCCCN1CCCCCC1)cn2C,-4.72%
14,Cc1ccccc1N1CC(C(=O)Nc2ccc(S(=O)(=O)N3CCCC3)cc2)CC1=O (centres unmarked),3.59%
15,COc1ccc(CN(CC2CCCO2)C(=O)CN2C(=O)COc3ccccc32)cc1OC (centres unmarked),-15.8%
16,Cl.O=C1CSC(c2ccccc2F)N1CCN1CCCCC1 (centres unmarked),-10.6%
17,Cc1c2cnn(CC(=O)NCCCN3CCCCC3)c(=O)c2c(C)n1Cc1ccccc1,9.96%
18,CCOCCCNC(=O)C(NC(=O)c1ccc(NC(C)=O)cc1)c1ccc(C)cc1 (centres unmarked),-20.5%
19,Nc1nc(SCC(=O)Nc2ccc(Oc3ccccc3)cc2)n[nH]1,-4.09%
20,COc1ccc(OC)c(NC(=O)COC(=O)c2c3c(nc4ccccc24)CCCC3)c1,1.03%
21,COC(=O)CCc1sc(NC2CCCCC2)nc1-c1ccc(OC)cc1,8.55%
22,COc1cc(C=O)ccc1OCCSc1ccc(C)cc1,-3.13%
23,CCCCCCN1C=CC=C/C1=C/C=C(C#N)C#N,-76.5%
